Hit rate of the full screen: of about 1,400 compounds, fewer than 10 were called active.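 The calls were made as follows: active = fluorescence-lowering compounds whose fitted half-maximal concentration is at or below ten times the highest valid dose tested; inconclusive = flat curve at 30 to 70% inhibition, or poor fit; inactive = the rest.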 A selection follows.

This note sets out measurements from PubChem BioAssay AID485318 (Broad Institute, 2010).

Histone deacetylase 3 (Homo sapiens), sequence (O15379 whole entry, looked up): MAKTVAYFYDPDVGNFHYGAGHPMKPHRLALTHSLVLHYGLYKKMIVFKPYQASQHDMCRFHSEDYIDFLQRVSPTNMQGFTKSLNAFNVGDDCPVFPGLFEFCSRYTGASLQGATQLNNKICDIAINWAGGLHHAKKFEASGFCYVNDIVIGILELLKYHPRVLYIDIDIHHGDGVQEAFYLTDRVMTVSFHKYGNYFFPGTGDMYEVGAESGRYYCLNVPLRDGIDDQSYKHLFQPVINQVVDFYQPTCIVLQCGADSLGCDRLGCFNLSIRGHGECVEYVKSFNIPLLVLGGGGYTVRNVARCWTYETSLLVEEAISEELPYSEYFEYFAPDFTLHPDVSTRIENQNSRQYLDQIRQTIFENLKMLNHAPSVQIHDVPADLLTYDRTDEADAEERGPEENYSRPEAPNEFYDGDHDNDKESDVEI

This experiment addresses Histone deacetylase 3 (Homo sapiens) (UniProt O15379). The experiment is described as follows: inhibition of human HDAC3 enzymatic activity – biochemical, fluorescence, cherry-picked samples, counter-screen for JMJD2C/GASC1 demethylase inhibitor project, dose response (AID 485318).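 Also: enzyme preincubated with compound before substrate and trypsin were added.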 The note with it: recombinant HDAC3, fluorogenic peptide/trypsin coupled; series mostly up to 12 µM.
For `C[C@H]1CN(CCc2ccccc2)C(=O)[C@@H]1CC(=O)NCc1ccccc1`, the outcome was inactive. Regarding `COc1ccc(NC(=S)NNC(=O)c2ccc(S(=O)(=O)N3CCOCC3)cc2)cc1`, the result was inactive. As to `CN(c1ccc(OCC(=O)N2CCCCC2)cc1)S(=O)(=O)c1cccs1`, the result was inactive. For `Nc1c(Cl)ncnc1NCc1cccnc1`, the result was inactive.

With `CCC(C)C(NC(=O)OC(C)(C)C)C(=O)NC(C(=O)N1CCCC1C(N)=O)C(C)CC` (centres undefined), the result was inactive. For `COc1cc(OC)cc(C(=O)Nc2ccc(-n3cnnn3)c(C)c2)c1`, the outcome was inactive.

For the molecule `N#CCCn1c(SCC(=O)N2CCN(S(=O)(=O)c3ccccc3)CC2)nc2ccccc21`, the result was inactive. With `CCOC(=O)Nc1cc(C)c(Cl)cc1OC`, the result was inactive. The entry for `Cc1onc(-c2ccccc2)c1C(=O)Nc1c(C)n(C)n(-c2ccccc2)c1=O` is “inactive”; for `CS(=O)(=O)N(CC(=O)Nc1ccccc1C(=O)NCCc1ccccc1)c1ccc2c(c1)OCCO2` it is “inactive”; for `CCOC(=O)c1[nH]c(C)c(/C(O)=C2\C(=O)C(=O)N(CCCN(CC)CC)C2c2cccnc2)c1C` (centres undefined) it is “inactive”. With `COc1ccc(CCNC(=O)N2c3ccccc3Sc3ccccc32)cc1`, the result was inactive.

Consider `CCC(=O)Nc1ccc(NC(=O)CSc2nnnn2C(C)C)cc1`, for which the outcome was inactive. For `C[C@@H]1CCCCCCCCC(=O)OCCN(C(=O)OC(C)(C)C)[C@H](C)CCCCCCCCC(=O)OCCN(C(=O)OC(C)(C)C)[C@H](C)CCCCCCCCC(=O)OCCN1C(=O)OC(C)(C)C`, the outcome was inactive. Regarding `Cc1ccc(S(=O)(=O)Nc2ccc3c(c2)CC(=O)N([C@H](C)CO)C[C@@H](C)[C@H](CN(C)S(=O)(=O)c2ccccc2)O3)cc1`, the result was inactive. For `CCOc1ccc(CN(C)CC(=O)Nc2cc(C)c(C)cc2[N+](=O)[O-])cc1`, the outcome was inactive. Regarding `COc1ccccc1OCCOCCn1cnc2ccccc2c1=O`, the result was inactive. `O=[N+]([O-])c1cc(/C=N/Nc2nc3ccccc3[nH]2)c(O)cc1O`: the outcome was inactive.

Regarding `CC(=O)C[C@@H](O)CC(=O)[C@H]1OC(=O)[C@H](C)CCCCc2ccccc21`, the result was inactive. The entry for `CC[C@]12c3[nH]c4ccccc4c3CCN1C(=O)C(CC(=O)NCCCOC)C[C@@H]2C(=O)N1CCN(C(=O)c2ccco2)CC1` (some centres undefined) is “inactive”; for `CCOCCc1nnc(NC(=O)c2ccc(OC)c(OC)c2)s1` it is “inactive”. The entry for `O=C1CCCc2c1nc(-c1ccccc1)n2O` is “inactive”. The entry for `COC(=O)[C@]1(Cc2ccccc2)N[C@H](CN(C)S(=O)(=O)c2ccc(F)cc2)[C@@H]2C(=O)N(Cc3ccccc3)C(=O)[C@@H]21` is “inactive”; for `COc1ccc(C2CC(c3cccs3)=NN2S(=O)(=O)c2ccc(C)cc2)cc1` (centres undefined) it is “inactive”. For the molecule `COc1ccc(/C=C/C(=O)NC(=S)NNC(=O)Cc2cccs2)cc1OC`, the outcome was inactive. Regarding `Cc1ccc(N2CC(C(=O)Nc3ccc(N(C)C)cc3)CC2=O)cc1C` (centres undefined), the outcome was inactive. The entry for `COc1ccc(NN=Nc2nc3c([nH]2)c(=O)n(C)c(=O)n3C)cc1` is “inactive”; for `O=C(Cc1sc(-c2ccccc2)nc1-c1ccccc1)Nc1ccccc1` it is “inactive”. As for `CCc1ccc(NC(=O)CSc2nnc(CNC(=O)c3c(F)cccc3Cl)o2)cc1`, the result was inactive. On to `O=C1CC2(CCN(C(=O)c3ccccc3Cl)CC2)Oc2ccccc21`, for which the outcome was inactive. For `C[C@H]1CN([C@@H](C)CO)C(=O)Cc2cc(NS(=O)(=O)c3cccs3)ccc2O[C@H]1CN(C)S(=O)(=O)c1cn(C)cn1`, the result was inactive.

`CC(=O)Nc1ccc2c(c1)C(C)(C)C(C)N2C` (centres undefined): the outcome was inactive. Take `O=C(O)c1ccnc(C(=O)O)c1`: the outcome was inactive. Consider `COc1ccc(NC(=O)Nc2cccc3c2O[C@H](CN(C)C(=O)NC(C)C)[C@@H](C)CN([C@H](C)CO)C3=O)cc1`, for which the outcome was inactive. The entry for `COc1ccc(NC(=S)NCCCn2ccnc2)cc1` is “inactive”; for `CCOc1ccc(N=Cc2c(O)n(-c3cccc(C)n3)c(=O)c3ccccc23)cc1` it is “inactive”. For `Cc1cccc(C)c1N1C(=O)c2cccc([N+](=O)[O-])c2C1=O`, the outcome was inactive. Turning to `CCOC(=O)C1CCN(S(=O)(=O)c2cccc(-c3cn4cc(Cl)ccc4n3)c2)CC1`, the outcome was inactive. As for `CC(=O)c1c(C(C)=O)c(C)n(NC(=O)c2ccncc2)c1C`, the result was inactive. The entry for `CN1CCN(c2nc3ccccn3c(=O)c2/C=C(\C#N)S(=O)(=O)c2ccc(Cl)cc2)CC1` is “inactive”; for `O=C1CC(N2CCC(O)(c3ccc(Cl)cc3)CC2)C(=O)N1Cc1ccc(N2CCCC2=O)cc1` (centres undefined) it is “inactive”; for `CS(=O)(=O)c1ccccc1-c1nnc(NC(=O)c2ccc3ncsc3c2)o1` it is “inactive”.

Consider `CN(C(=O)c1ccc(NC(=O)Cc2ccc(NC(=O)C3CCN(C(=O)C4CCC4)CC3)cc2)cc1)C1CC1`, for which the result was inactive. For the molecule `CCS(=O)(=O)N1CCN(c2ccc([N+](=O)[O-])c(N3CCOCC3)c2)CC1`, the outcome was inactive. `O=C(CCN1C(=O)/C(=C/c2ccc(F)cc2)SC1=S)N[C@@H](CO)Cc1ccccc1`: the result was inactive.

For the molecule `c1ccc(-c2ccccc2OCCN2CCCC2)cc1`, the outcome was inactive. For `CSc1nc(N)nc2c1ncn2CC(=O)N[C@H](CO)Cc1c[nH]c2ccccc12`, the result was inactive. Take `CCc1nn2c(N3CCOCC3)cc(C)nc2c1-c1ccc(F)cc1`: the outcome was inactive. As for `CSc1nc(N)nc2c1ncn2CC(=O)NCCNc1ccc([N+](=O)[O-])cn1`, the result was inactive. With `CC1=C(C(=O)OC(C)C)C(c2ccccc2)NC(=S)N1C` (centres undefined), the result was inactive.

On to `COc1ccccc1N1CCN(c2nc3c(C)cccn3c(=O)c2C=O)CC1`, for which the result was inactive. On to `O=c1c2ccccc2nc2c3ccccc3c(NCc3ccco3)nn12`, for which the outcome was inactive. Turning to `O=C(NCC(c1ccco1)N1CCN(c2ccc(F)cc2)CC1)OCc1ccccc1` (centres undefined), the result was inactive.

Take `CC(C)(C)NC(=O)CSc1nc2cccnc2n1C1CCCCC1`: the result was inactive. Regarding `C/C(=N\Nc1nc(C(=O)O)cs1)c1ccccc1`, the result was inactive.

Regarding `CN1CCN(Cc2c(C#N)c3ccccc3n2C)CC1`, the result was inactive.

As for `CN(C)CCCNC1=CC(=O)OC12CCCCC2`, the result was inactive. For `Nn1cc(-c2ccccc2)nc1SCC(=O)N1CCN(S(=O)(=O)c2ccc3ccccc3c2)CC1`, the result was inactive. With `CCN(CC)C(=O)C1c2ccccc2Oc2ccccc21`, the result was inactive. As to `CCCn1nnnc1SCC(=O)NCc1ccc2c(c1)OCO2`, the outcome was inactive. For `Cc1noc(C)c1COc1ccc(C(=O)OC(C)C(=O)Nc2ccc(N3CCOCC3)cc2)cc1` (centres undefined), the outcome was inactive.

Regarding `CCNC(=O)c1ccc2c(c1)S(=O)(=O)c1ccccc1C2=O`, the outcome was inactive. With `Cc1ccccc1N=C1N=C(N)c2ccccc21`, the outcome was inactive. For `COc1cccc(C(c2nnnn2CCc2ccccc2)N2CCN(c3ccccc3)CC2)c1OC` (centres undefined), the result was inactive.

As for `O=C(O)c1ccc2cc(-c3ccccc3)[nH]c2c1`, the outcome was inactive. In the case of `Cc1cc(N(C)C)cc(C)[n+]1[O-]`, the outcome was inactive.

In the case of `CC(=O)Oc1ccc(NC(=O)Cc2ccccc2)c(C(=O)O)c1`, the outcome was inactive. The entry for `CCN(C[C@H]1N[C@@](Cc2ccccc2)(C(=O)OC)[C@H]2C(=O)N(C)C(=O)[C@@H]12)S(=O)(=O)c1ccccc1` is “inactive”. The entry for `Cn1c(=O)n(C)c2cc(S(=O)(=O)N3CCOCC3)ccc21` is “inactive”; for `Cc1ccc(NC2=NCC(=O)N2Cc2ccc3c(c2)OCO3)c(C)c1` it is “inactive”; for `CC1(C)CC2(CC(C)(C)N1)OC(=O)N1CCc3ccccc3C12C` (centres undefined) it is “inactive”. Regarding `CCCN(C(=O)Cc1ccc(S(=O)(=O)N2CCOCC2)s1)c1c(N)n(Cc2ccccc2)c(=O)[nH]c1=O`, the outcome was inactive. With `CC(=O)Nc1cc2c(cc1NC(=O)Cn1nc(-c3ccccc3)ccc1=O)OCCO2`, the result was inactive. The entry for `CCOc1ccccc1N(CC(=O)O)S(=O)(=O)c1ccc(C)cc1` is “inactive”; for `COc1ccc(/C=C2/CC/C(=C\c3ccc(OC)c(OC)c3OC)C2=O)c(OC)c1OC` it is “inactive”; for `COc1cc(NS(=O)(=O)c2ccc(NC(=O)c3ccc(C)o3)cc2)nc(OC)n1` it is “inactive”.

For `C[C@@H]1CN([C@H](C)CO)C(=O)c2cc(NC(=O)Cc3ccccc3)ccc2O[C@H]1CN(C)Cc1ccc(Oc2ccccc2)cc1`, the outcome was inactive. On to `CCOc1ccc(N2C(=O)CC(N(O)c3ccccc3)C2=O)cc1` (centres undefined), for which the outcome was inactive. As to `CC1CN(Cc2c(O)ccc3c2oc(=O)c2ccccc23)CC(C)O1` (centres undefined), the result was inactive.

`COc1cc2c(cc1OC)C1=C(C#N)COCN1CC2`: the result was inactive.

Turning to `CCNC(=S)NNC(=O)c1csc2c1CCC(C)C2` (centres undefined), the result was inactive.

`O=C(CN1C(=O)NC2(CCCC2)C1=O)Nc1nc(-c2ccccc2)cs1`: the outcome was inactive. Take `CC1CCCC(NC(=O)COC(=O)c2ccc(N(C)C)cc2)C1C` (centres undefined): the outcome was inactive. As for `COc1ccc(C(=O)NCc2nnc(SCC(=O)N3CCc4ccccc43)o2)cc1OC`, the result was inactive. On to `O=C(c1ccncc1)N1N=C(C2CCCCC2)CC1(O)C(F)(F)F` (centres undefined), for which the result was inactive. Take `CSc1nnnn1CCn1nnnc1SC`: the result was inactive. Regarding `CS(=O)(=O)NC1c2cccc3cccc(c23)C1Sc1nncn1/N=C/c1ccco1` (centres undefined), the result was inactive. `N#Cc1ccc(OCC(=O)N2CCN(S(=O)(=O)c3cccs3)CC2)cc1`: the result was inactive. The entry for `Cc1cc(C)n2nc(C(=O)N3CCCC(Nc4ccc(F)c(F)c4)C3)cc2n1` (centres undefined) is “inactive”; for `C=CCn1cnc2scc(-c3ccc(C)cc3)c2c1=O` it is “inactive”; for `CCCCCNc1nc(-c2ccccc2)nc(-n2ccnc2)n1` it is “inactive”. Regarding `CC(=O)C1=C(c2ccccc2)N(C(C)=O)n2c(C)nnc2S1`, the outcome was inactive. Regarding `CC1=C(C(=O)OCC2CCCO2)C(c2ccccc2OC(C)C)C2=C(CC(c3ccco3)CC2=O)N1` (centres undefined), the outcome was inactive.

Take `Cc1occc1-c1nnc(SCC(=O)Nc2ccccc2)n1C(C)c1ccccc1` (centres undefined): the outcome was inactive. Regarding `CCN(Cc1nc(-c2ccccc2)no1)C(=O)c1ccco1`, the result was inactive. The entry for `Cc1nnc(N2C(=O)C(=O)/C(=C(/O)c3ccc4c(c3)CC(C)O4)C2c2ccccc2F)s1` (centres undefined) is “inactive”; for `CCC(C(=O)NCCCc1ccccc1)c1ccccc1` (centres undefined) it is “inactive”.

In the case of `COCCCNC(=O)C1CCN(C(=O)Nc2ccc(Cl)cc2)CC1`, the result was inactive. With `COC(=O)[C@]1(C)N[C@H](CN(C)S(=O)(=O)c2ccc(F)cc2)[C@@H]2C(=O)N(C)C(=O)[C@@H]21`, the result was inactive.
